# Compound activity as filed in PubChem BioAssay.
# AHR activator: activates the human aryl hydrocarbon receptor; activation, % at 5 µM; hit rate 2.5% among 320,000; AID 2796; AHR-responsive luciferase reporter cells, luminescence; P35869; in the data active = activation above about 47%
# Target sequence (P35869 whole entry, looked up): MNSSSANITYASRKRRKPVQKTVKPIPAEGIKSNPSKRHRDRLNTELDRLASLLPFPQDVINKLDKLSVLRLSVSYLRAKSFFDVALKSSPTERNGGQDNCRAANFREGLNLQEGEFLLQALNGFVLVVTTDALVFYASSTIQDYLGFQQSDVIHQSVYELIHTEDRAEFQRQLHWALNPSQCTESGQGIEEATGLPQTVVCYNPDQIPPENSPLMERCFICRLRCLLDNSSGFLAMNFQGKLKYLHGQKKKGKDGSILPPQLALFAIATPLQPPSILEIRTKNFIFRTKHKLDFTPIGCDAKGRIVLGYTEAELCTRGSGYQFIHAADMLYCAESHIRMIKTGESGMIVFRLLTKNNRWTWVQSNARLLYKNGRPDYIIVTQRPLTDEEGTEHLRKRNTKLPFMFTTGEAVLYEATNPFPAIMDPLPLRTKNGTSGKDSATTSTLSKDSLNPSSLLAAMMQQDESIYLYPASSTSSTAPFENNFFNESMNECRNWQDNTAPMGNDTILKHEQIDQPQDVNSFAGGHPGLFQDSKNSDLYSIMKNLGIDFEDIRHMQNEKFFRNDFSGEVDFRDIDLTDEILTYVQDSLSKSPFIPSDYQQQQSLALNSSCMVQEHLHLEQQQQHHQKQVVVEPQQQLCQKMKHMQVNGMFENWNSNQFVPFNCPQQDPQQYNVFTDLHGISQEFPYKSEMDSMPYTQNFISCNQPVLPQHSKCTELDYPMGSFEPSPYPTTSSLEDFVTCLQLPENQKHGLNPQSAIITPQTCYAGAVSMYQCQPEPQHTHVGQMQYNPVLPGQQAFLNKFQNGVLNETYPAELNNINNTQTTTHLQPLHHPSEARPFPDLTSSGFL
# APOBEC3A inh: inhibitors of human APOBEC3A DNA deaminase. P31941. recombinant A3A, FAM/TAMRA ssDNA deamination fluorescence. inhibition, % at 20 µM. hit rate 0.41% among 330,000. AID 493011;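 active = at least 40% inhibition at 20 µM here, with at most 30% in a related deaminase screen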
# NTR1 agonist: activates human neurotensin receptor 1 | P30989 | NTR1-U2OS beta-arrestin-GFP spot imaging, agonist mode | activation, % at 20 µM | hit rate 0.17% among 330,000 | AID 493036;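 active = activation at or above 40% of the spot to cytoplasm intensity ratio, with at least 20 cells analyzed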
# A3G deaminase: blocks human APOBEC3G single-stranded DNA deamination. recombinant A3G, ssDNA deamination FAM/TAMRA fluorescence. inhibition, % at 20 µM. hit rate 0.28% among 330,000. Q9HC16;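 active = inhibition of at least 40% at 20 µM, with no more than 30% in the related APOBEC3A deaminase screen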
# AHR act confirm: human AHR activation, confirmation; hit rate 87% among 2,300; shares compounds with AHR activator; activation, % at 9 µM; human cells, AHR-responsive luciferase reporter, luminescence; in the data active = activation above about 49%;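 note: HepG2 hepatoma cells carrying a DRE-driven firefly luciferase reporter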
# PXR counter: activates human PXR in AHR activator counter-screen. shares compounds with AHR activator. cell-based PXR reporter, luciferase luminescence. activation, % at 11.6 µM. hit rate 88% among 2,300; in the data active = activation above about 11%;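 note: human hepatoma DPX-2 cells expressing full-length human PXR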
# A number is an active result; – = inactive; · = no result shown. This is a sample that favours compounds with a hit; in the whole collection about 3.2% have one here.
SMILES,AHR activator,APOBEC3A inh,NTR1 agonist,A3G deaminase,AHR act confirm,PXR counter
O=C(NNS(=O)(=O)c1ccccc1)c1ccccc1-n1cccc1,–,–,–,–,·,·
Cc1c(C(=O)N/N=C/C(C)C)[nH]c2c([N+](=O)[O-])cccc12,86,–,–,–,–,10
CN(C(=O)OC(C)(C)C)c1ccc(-c2nc3ccccc3s2)cc1,–,–,–,–,·,·
CCC(CO)Oc1cc(NC(=O)c2ccccc2[N+](=O)[O-])c2ncn(C(C)C)c2c1 (configuration not stated),–,–,–,–,·,·
COc1cccc(Nc2nc(-c3cccnc3)cs2)c1,108,–,–,–,127,13
N#Cc1nc(-c2ccc(F)cc2)oc1NCCCn1ccnc1,106,–,–,–,97,30
Cc1cccc(Oc2ccc(NC(=O)C3=CC=CN4CCS(=O)(=O)N=C34)cc2)c1,–,–,–,–,·,·
O=c1sc2ccccc2n1CCOc1ccccc1,108.8,–,–,–,123.2,29.9
O=C(O)c1ccc(/C=N/Nc2nc3ccccc3[nH]2)cc1,–,–,–,–,·,·
COCc1cc(=O)[nH]c2c1c(-c1ccccc1)nn2C,–,–,–,–,·,·
Cc1cccc(-c2ncc(CN3CCCC(CO)(Cc4ccccc4C)C3)cn2)c1 (configuration not stated),–,–,–,–,·,·
Cc1ccc(NC(=S)c2nc3ccccc3s2)cc1,82,–,–,–,58,18
O=C(Nc1ccc(S(=O)(=O)Nc2ncccn2)cc1)c1ccccc1NS(=O)(=O)c1ccc(Cl)cc1,–,–,–,–,·,·
NNC(=O)c1ccccc1-n1cccc1,121,–,–,–,–,–
Cc1cc(C)c2nc(SCC(=O)N3CC(=O)Nc4ccccc43)c(C#N)cc2c1,92,–,–,–,76,77
CCOC(=O)Cc1cc(-c2ccc(O)cc2)nc2ccc3ccccc3c12,102,–,–,–,92,·
COc1ccccc1OCc1nc(C#N)c(N2CC(C)CC(C)C2)o1 (configuration not stated),91.2,–,–,–,86.5,86.4
Cc1ccc(C)c(NC(=O)COC(=O)CCC(=O)c2cccs2)c1,–,–,–,–,·,·
Cc1ccc(/C=N/Nc2nncc(-c3ccccc3)n2)o1,–,–,–,–,·,·
COc1cccc2cc(-c3ccccc3)c(=O)oc12,–,–,–,–,·,·
Cc1ccccc1NC1=C/C(=N\S(=O)(=O)c2ccc(C(=O)O)cc2)c2ccccc2C1=O,–,–,–,–,·,·
Cn1c(-c2ccc(Cl)cc2)ccc(C#N)c1=O,100,–,–,–,104,14
CC(=O)Nc1c(C(=O)c2ccc(F)cc2)oc2ccccc12,155,–,–,–,126,39
COc1cc(NC(=O)c2ccc(C)cc2)c(OC)cc1NC(=O)CN1CCOCC1,–,–,–,–,·,·
O=C(NCc1ccco1)c1ccccc1SCC(=O)N1CCCC1,–,–,–,–,·,·
SMILES,AHR activator,APOBEC3A inh,NTR1 agonist,A3G deaminase,AHR act confirm,PXR counter
CCn1c(=O)c2sccc2n(CC(=O)NCCC2=CCCCC2)c1=O,–,–,–,–,·,·
COCCn1c(-c2ccccc2)csc1=Nc1cccnc1,–,–,–,–,·,·
Cc1c(C(=O)N2CCN(S(=O)(=O)c3ccccc3)CC2)oc2ccc(Br)cc12,–,–,–,–,·,·
CCOC(=O)Cc1cc(-c2ccc(OC)cc2)nc2ccc3ccccc3c12,129,–,–,–,108,16
CCOc1ccc2nc(NC(=O)Nc3cccs3)sc2c1,96,–,–,–,90,12
COc1cc(OC)cc(-c2c(-c3cccs3)c3cc(Br)ccc3n2C)c1,–,–,–,–,·,·
N#Cc1c(SCC(N)=O)nsc1SCc1ccccc1Cl,101.2,–,–,–,83.0,22.4
CCN(CC(=O)NC1CCS(=O)(=O)C1)c1ccc(S(=O)(=O)N(CC)CC)cc1[N+](=O)[O-] (configuration not stated),–,–,–,–,·,·
CCc1nc(-c2ccc(-c3ccc(OC)cc3)nc2OC)no1,–,–,–,–,·,·
CCCCn1c(-c2cccs2)nc2nc3ccccc3nc21,–,–,–,–,·,·
Oc1ccc(N2CCN(Cc3cc4c(cc3Br)OCCO4)CC2)cc1,–,–,–,–,·,·
S=C(Nc1ccc(Cl)cc1)c1nc2ccccc2s1,130,–,–,–,112,13
Cc1ccc(C2=N/C(=C\N3CCCCC3)C(=O)O2)cc1,–,–,–,–,·,·
CC1CCN(CC(O)COC2CC(C)CC(C)(C)C2)CC1 (configuration not stated),–,–,–,–,·,·
Nc1ccc(Nc2nc(-c3cccs3)cs2)cc1,117,–,–,–,–,16
O=c1c(Oc2ccccc2F)coc2cc(OCc3cnn(-c4ccccc4)c3)ccc12,–,–,–,–,·,·
CCN1CCn2c3c(c4cc(C)ccc42)CCCC31 (configuration not stated),81,–,–,–,105,11
CC(=O)c1cc(O)c2ccccc2c1O,89.7,–,–,–,117.7,–
C=CCNc1sc(C(=O)c2ccccc2)c(N)c1-c1nc2ccccc2s1,132,–,–,–,90,44
COc1ccc(CN2CCNC(=O)C2CC(=O)N(C)CCCN2CCOCC2)cc1C (configuration not stated),–,–,–,–,·,·
COc1cc2c(cc1NC(=O)Nc1cccc(C)c1)oc1ccccc12,–,–,–,–,·,·
Cc1cc(C)cc(OC(C)C(=O)Nc2ccccc2C(=O)NCc2cccnc2)c1 (configuration not stated),–,–,–,–,·,·
CCSc1ncc(/C=N/Nc2ccccc2)n1C,89,–,–,–,145,49
Fc1ccc(-c2csc(Nc3ccccn3)n2)cc1,83,–,–,–,107,18
CC(=O)Nc1cccc(-c2nc3ccccc3s2)c1,124,–,–,–,99,20
SMILES,AHR activator,APOBEC3A inh,NTR1 agonist,A3G deaminase,AHR act confirm,PXR counter
Cc1cccc2c1ncc1c(=O)n(-c3ccccc3)[nH]c12,135.5,–,–,–,128.5,32.5
Cc1cccc(-c2nc(C#N)c(NC3CCCCC3)o2)c1,145,–,–,–,–,86
O=C(/C=C/c1ccco1)NC(=S)Nc1cccc(-c2nc3ccccc3s2)c1,82,–,–,–,118,33
Cc1oc2cc(OC(=O)c3ccco3)ccc2c(=O)c1-c1nc2ccccc2n1C,105.7,–,–,–,–,19.8
Cc1cc(=O)oc2cc(OCCc3ccccc3)ccc12,81,–,–,–,140,21
COc1ccc(C(=O)Nc2ccc(Cl)c(S(=O)(=O)Nc3ccccc3OC)c2)cc1,–,–,–,–,·,·
Cc1cccc(Nc2nc(-c3cccs3)cs2)n1,87,–,–,–,161,21
Nc1nc(-c2cccnc2)nc2sc3c(c12)CCCC3,118,–,–,–,90,72
O=C(Nc1ccc2nc(-c3cccnc3)[nH]c2c1)c1ccco1,–,–,–,–,·,·
COc1ccc(-c2sc3cc4c(cc3c2C#Cc2cncn2C)OCO4)cc1,82,–,–,–,103,15
Cc1ccc(C)c(NC(=S)c2nc3ccccc3s2)c1,83,–,–,–,135,14
O=C(NNC(=S)Nc1cccc(Cl)c1)c1ccccc1OC(F)F,85.2,–,–,–,126.3,27.4
Cc1c(C(=O)OCC2CCCO2)[nH]c2c1C(=O)CC(c1ccco1)C2 (configuration not stated),–,–,–,–,·,·
